Data reported in PMC5540273 (PLoS ONE, 2017).

Key:
Conditions in all cases: concentration: 1 μM,replicates: in singlicate; n = 1
[1] = test system: AAK1
[2] = test system: ABL1-nonphosphorylated
[3] = test system: ABL1-phosphorylated
[4] = test system: ABL2
[5] = test system: ACVR1B
[6] = test system: ACVR1
[7] = test system: ACVR2A
[8] = test system: ACVR2B
[9] = test system: ACVRL1
[10] = test system: T1, ADCK3
T1 construct: gene CABC1

[11] = test system: ADCK4
[12] = test system: AKT1
[13] = test system: AKT2
[14] = test system: AKT3
[15] = test system: ALK
[16] = test system: T2, AMPK-alpha1
T2 construct: gene PRKAA1

[17] = test system: T3, AMPK-alpha2
T3 construct: gene PRKAA2

[18] = test system: ANKK1
[19] = test system: T4, ARK5
T4 construct: gene NUAK1

[20] = test system: T5, ASK1
T5 construct: gene MAP3K5
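Note: KINOMEscan kinase panel screen.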

SMILES | %Inh [1] | %Inh [2] | %Inh [3] | %Inh [4] | %Inh [5] | %Inh [6] | %Inh [7] | %Inh [8] | %Inh [9] | %Inh [10] | %Inh [11] | %Inh [12] | %Inh [13] | %Inh [14] | %Inh [15] | %Inh [16] | %Inh [17] | %Inh [18] | %Inh [19] | %Inh [20]
O=C(Nc1ccccc1)c1cccc(Oc2ccc3nccn3n2)c1 | 1% | 12% | 0% | 3% | 5% | 6% | 0% | 5% | 2% | 19% | 0% | 11% | 0% | 0% | 0% | 5% | 7% | 2% | 0% | 0%
NC(=O)c1ccc(-c2cc3ncnc(SCC(=O)O)c3s2)cc1 | 4% | 57% | 20% | 0% | 0% | 0% | 8% | 17% | 0% | 25% | 3% | 0% | 0% | 0% | 0% | 0% | 0% | 0% | 0% | 0%
C[C@@H]1CNc2c(sc3ccc4nc(-c5ccc(O)cc5)ccc4c23)C(=O)N1 | 29% | 48% | 10% | 3% | 22% | 11% | 8% | 52% | 45% | 0% | 10% | 0% | 0% | 0% | 16% | 30% | 0% | 0% | 0% | 91%
CCn1c(-c2nonc2N)nc2cncc(Br)c21 [SB-738004] | 67% | 0% | 0% | 0% | 30% | 0% | 0% | 9% | 0% | 25% | 23% | 0% | 13% | 0% | 31% | 18% | 0% | 1% | 0% | 13%
CC(C)c1nc(-c2cccc(NS(=O)(=O)c3ccccc3)c2)c(-c2ccnc(Nc3ccc4c(c3)CN(C)CC4)n2)s1 [GSK1649598] | 25% | 99.8% | 97.3% | 98.7% | 93.5% | 99% | 24% | 94.5% | 80% | 100% | 97.4% | 0% | 4% | 0% | 0% | 82% | 94.5% | 42% | 6% | 0%
Cn1ccc2ncnc(Oc3ccc(NC(=O)Nc4cccc(C(F)(F)F)c4)c(Cl)c3)c21 | 0% | 88% | 19% | 21% | 1% | 0% | 0% | 47% | 0% | 5% | 6% | 0% | 0% | 0% | 0% | 15% | 0% | 0% | 3% | 5%
Cn1ccc2ncnc(Oc3ccc(NC(=O)Nc4ccnc(C(F)(F)F)c4)c(Cl)c3)c21 | 18% | 68% | 10% | 5% | 0% | 11% | 4% | 13% | 63% | 0% | 4% | 7% | 0% | 0% | 0% | 0% | 0% | 0% | 2% | 0%
Nc1nccc(-c2ccc3c(N)n[nH]c3c2)n1 [GSK1034945] | 65% | 0% | 0% | 9% | 0% | 0% | 0% | 44% | 0% | 1% | 33% | 0% | 10% | 0% | 20% | 0% | 0% | 31% | 0% | 0%
COC(=O)c1cccc(NC(=O)NC2CCN(c3ccnc(Nc4cc(OC)c(OC)c(OC)c4)n3)C2)c1 (stereo not shown) [GSK1379767] | 68% | 0% | 0% | 1% | 0% | 33% | 35% | 6% | 0% | 21% | 60% | 0% | 0% | 0% | 50% | 16% | 9% | 20% | 10% | 0%
C[C@@H](Oc1cc(-n2cnc3cc(-c4cnn(C)c4)ccc32)sc1C(N)=O)c1ccccc1Cl [GSK580432] | 82% | 58% | 63% | 63% | 0% | 0% | 0% | 25% | 0% | 13% | 29% | 0% | 0% | 0% | 31% | 39% | 27% | 0% | 98.7% | 0%
CN(c1ccc2c(c1)nc(NCc1ccc(F)cc1)n2C)c1ccnc(Nc2ccc(CS(C)(=O)=O)cc2)n1.Cl [GW813244] | 30% | 97.2% | 79% | 75% | 3% | 17% | 0% | 0% | 0% | 0% | 21% | 8% | 0% | 1% | 0% | 11% | 5% | 0% | 4% | 37%
Cc1n[nH]c2cc(Nc3ccnc(Nc4cccc(CN5CCOCC5)c4)n3)ccc12 [GW682569] | 71% | 22% | 26% | 23% | 36% | 85% | 0% | 39% | 17% | 19% | 97.1% | 0% | 0% | 0% | 16% | 0% | 0% | 17% | 0% | 0%
CC(C(=O)NC1CCN(c2ccnc(Nc3ccc(F)cc3)n2)C1)c1ccc(Cl)cc1 (stereo not shown) [GSK1379713] | 14% | 0% | 0% | 9% | 0% | 0% | 0% | 0% | 0% | 0% | 13% | 0% | 0% | 0% | 5% | 10% | 0% | 4% | 0% | 0%
Cc1ccc(C(=O)Nc2ccc(Oc3ccc4nc(NC(=O)C5CC5)cn4c3)c(F)c2)c(=O)n1-c1ccccc1 | 0% | 100% | 98.3% | 83% | 0% | 0% | 0% | 16% | 0% | 13% | 27% | 0% | 0% | 7% | 8% | 5% | 0% | 0% | 0% | 0%
CCNCC(Cc1ccccc1)NC(=O)c1cc(Br)c(-c2ccnc3[nH]ccc23)s1.Cl.Cl (stereo not shown) [GSK1383280] | 39% | 15% | 14% | 19% | 0% | 0% | 0% | 2% | 0% | 12% | 89% | 93.7% | 81% | 88% | 42% | 49% | 45% | 8% | 60% | 0%
Cc1ccc(CC(=O)N2CCc3cc(-c4cn(C)c5ncnc(N)c45)ccc32)cc1 [GSK2634758] | 33% | 42% | 5% | 24% | 20% | 0% | 0% | 0% | 0% | 6% | 9% | 0% | 1% | 30% | 0% | 0% | 29% | 23% | 37% | 3%
O=C(NOCC1CC1)c1cc(Br)c(F)c(F)c1Nc1ccc(I)cc1Cl | 0% | 52% | 0% | 0% | 0% | 0% | 2% | 0% | 0% | 7% | 0% | 0% | 0% | 0% | 0% | 4% | 0% | 0% | 12% | 0%
O=C(Nc1cccc(Oc2ccc3nccn3n2)c1)Nc1cccc(C(F)(F)F)c1 | 0% | 98.2% | 15% | 71% | 0% | 0% | 22% | 9% | 0% | 0% | 0% | 0% | 0% | 7% | 14% | 0% | 0% | 0% | 8% | 0%
Cn1ccc2ncnc(Oc3ccc(NC(=O)Nc4cncc(C(F)(F)F)c4)c(Cl)c3)c21 | 0% | 92.7% | 35% | 27% | 0% | 0% | 0% | 0% | 0% | 2% | 0% | 6% | 13% | 0% | 0% | 0% | 0% | 0% | 0% | 0%
C[C@@H](Oc1cc(-n2cnc3ccc(-c4ccncc4)cc32)sc1C(N)=O)c1ccccc1Cl [GSK483724] | 60% | 0% | 0% | 21% | 0% | 32% | 0% | 0% | 0% | 52% | 76% | 41% | 22% | 0% | 20% | 8% | 12% | 17% | 0% | 10%
